A selection: hits, their analogues and other compounds. The true share with any hit is near 2.4%.
AmpC inh det = Promiscuous and Specific Inhibitors of AmpC Beta-Lactamase (assay with detergent); P00811; Potency, µM (highest dose often 28.7 µM), for inactives: at the highest dose activity change, negative = inhibition; actives 0.09% (n = 71,000); purified AmpC, nitrocefin hydrolysis with detergent; AID 584, 2007; active means well fitted curve in the direction sought with a large enough effect; inconclusive means small, poorly fitted or top-dose-only effect; further: on the % scale 0 is the no-effect control and ±100 the full control effect
Target sequence (P00811 whole entry, looked up): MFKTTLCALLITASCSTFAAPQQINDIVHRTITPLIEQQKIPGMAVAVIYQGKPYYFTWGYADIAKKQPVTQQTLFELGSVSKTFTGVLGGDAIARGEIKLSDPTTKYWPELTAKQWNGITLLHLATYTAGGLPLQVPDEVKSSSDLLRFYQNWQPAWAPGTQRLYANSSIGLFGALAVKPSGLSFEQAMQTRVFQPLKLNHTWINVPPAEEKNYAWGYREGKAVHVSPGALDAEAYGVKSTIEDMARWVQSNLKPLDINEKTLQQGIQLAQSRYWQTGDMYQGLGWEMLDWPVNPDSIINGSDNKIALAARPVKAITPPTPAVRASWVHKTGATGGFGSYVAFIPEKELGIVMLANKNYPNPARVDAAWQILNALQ
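E. coli AmpC (5.3 nM) in 20 mM phosphate pH 7.0 with 0.01% Triton X-100, preincubated 15 min RT with compound; nitrocefin (2 uL of 800 uM stock) hydrolysis followed by 480 nm absorbance every 20 s over 4 min.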
AmpC inh no det = Promiscuous and Specific Inhibitors of AmpC Beta-Lactamase (assay without detergent); P00811; AmpC nitrocefin hydrolysis, absorbance 480 nm, no detergent; Potency, µM (series often up to 28.7 µM), inactives show top-dose activity change, negative = inhibition; actives 1.8% (n = 71,000); AID 585, 2007; further: % of control where 0% means no effect
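AmpC, 20 mM phosphate pH 7.0; 15 min cpd preinc, RT; start with nitrocefin (800 uM stock); A480 kinetic read, 20 s intervals, 4 min. No-enzyme wells = negative control.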
Anthrax LT inh = qHTS Assay for Anthrax Lethal Toxin Internalization. Cells, anthrax lethal toxin internalization, FRET ratio (460/530). Potency, µM (series often up to 40 µM), for the others: at the highest dose activity change, negative = inhibition, actives largely listed as inhibitors. actives 0.67% (n = 70,000). AID 912, 2007; further: on the % scale 0 is the no-effect control and ±100 the full control effect; nearly all actives have a fitted effect of over 50% in size
SmPrx2 inh = Schistosoma Mansoni Peroxiredoxins (Prx2); S. mansoni Prx2 activity coupled to TGR/GSH (TGR is thioredoxin glutathione reductase), NADPH fluorescence loss, qHTS; Potency, µM; actives 0.07% (n = 65,000); AID 448, 2006
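Prx2 inhibition was measured as reduced NADPH consumption when electrons flowed from NADPH through TGR and glutathione to Prx2 and H2O2. Plates were read kinetically over 8 min; enzyme reagents were held at 4 deg C during dispensing.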
An asterisk follows results filed as active; ? = inconclusive; . = no result shown; [ ] = remark or other dose. Unless noted, the call rests on the fitted dose curve. Potency means the concentration at half of the fitted maximal effect.

SMILES | AmpC inh det | AmpC inh no det | Anthrax LT inh | SmPrx2 inh
O=C(c1ccc(-c2nnc(-c3ccccc3)o2)cc1)N1CCCCCC1 | -1% | 78% | 5% | >57
Cc1nc2cc(-c3cccc(F)c3)nn2c(C)c1CCC(=O)NC(C)CCc1ccco1 (configuration not stated) | 13% | 130% | ? | .
C=C(C)CSc1nc(N)c(C#N)c(-c2ccc(C)cc2)c1C#N | 19% | 6.3µM* | ? | >57
CCOC(=O)N1CCN(c2c(NCCc3ccc(OC)c(OC)c3)c(=O)c2=O)CC1 | 11% | 4µM*[single pt active] | 5% | >57
C[C@H]1[C@H](C)CC[C@@]2(C(=O)O)CC[C@]3(C)C(=CC[C@H]4[C@@]5(C)C[C@@H](O)[C@H](O)[C@@](C)(CO)[C@@H]5CC[C@@]43C)[C@@H]12 | 0% | 100% | -6% | >57
N#Cc1c(-c2ccc(Cl)cc2Cl)nc2n(c1=O)CCS2 | 0% | 10µM*[single pt active] | ? | >57
O=C(CSc1nnc(CNc2ccc(Cl)cc2)o1)Nc1nc2ccccc2s1 | 0% | 4µM*[single pt active] | -4% | >57
CCCC/C=C/C(NC(=O)c1ccc(C(F)(F)F)cc1)c1ccccc1 (configuration not stated) | 2% | 16µM*[single pt active] | -30% | >57
CCn1cc(C(=O)N2CC(C)CC(C)C2)c(=O)c2cc(S(=O)(=O)N(C)C)ccc21 (configuration not stated) | 7% | 68% | -14% | >57
CCCCCCC1Cc2cc(OC)c(OC)cc2C(C(C(=O)OCC)C(=O)OCC)O1 (configuration not stated) | . | . | -35%[8 µM] | .
Oc1ccc(CNc2ccc(F)cc2)c2cccnc12 | 1% | 10µM* | -6% | ?
CO[C@@H]1COC(=O)CCC[C@@H](C)[C@H](OC)COC(=O)CCC[C@H]1C | . | . | -13%[8 µM] | .
NC(=NCc1ccc(Cl)c(Cl)c1)NC(=O)c1nc(Cl)c(N)nc1N | 0% | 13µM*[single pt active] | ? | >11
COc1ccc(CN2C(=O)C3C4C=CC(C4)C3C2=O)cc1 (configuration not stated) | -3% | 0% | 3% | >57
CC(CCc1ccco1)NC(=O)Cn1ncc2c(=O)oc3ccccc3c21 (configuration not stated) | 14% | 4µM*[single pt active] | -15% | >57
O=C(Oc1cccc(-n2cnnn2)c1)c1sc2ccccc2c1Cl | -3% | 13µM*[single pt active] | -6% | >57
CCOc1ccccc1N1CSC2=C(C#N)C(c3c(OC)ccc4ccccc34)CC(=O)N2C1 (configuration not stated) | 12% | 2.5µM*[single pt active] | ? | >57
Cc1cc(N2CCOCC2)nc2ccc(NC(=O)C3CCC(C)CC3)cc12 (configuration not stated) | -2% | 100% | -2% | >57
COc1ccc(C(=O)CCC(=O)N2CCN(c3ccc(N4CCOCC4)nn3)CC2)cc1 | 10% | 68% | 5% | >57
O=C(CSCc1ccco1)c1ccc(Cl)s1 | 12% | 10µM* | -8% | >57
O=C1CCc2cc(S(=O)(=O)N3CCN(C(=O)c4ccco4)CC3)ccc2N1 | 0% | -8% | 12% | >57
CCn1c(=O)c2cc(C(=O)N3CCCC3)sc2c2ccccc21 | 14% | 4µM*[single pt active] | -10% | >57
O=C1NC(=O)[C@]2(Cc3ccccc3N3CCN(c4ccccc4)CC32)C(=O)N1Cc1ccccc1 (some centres not stated) | 2% | 10µM*[single pt active] | . | >57
COc1ccc(C(=O)NCC(=O)NC2=NCCS2)cc1 | 13% | 4µM*[single pt active] | 3% | >57
COc1ccc(-c2cc(C(F)(F)F)nc(N3CCN(c4ccccc4)CC3)n2)cc1OC | 18% | 0% | 14% | >57
SMILES | AmpC inh det | AmpC inh no det | Anthrax LT inh | SmPrx2 inh
COc1ccccc1N(C(C)=O)C1SC(=O)N(c2ccccc2)C1=O (configuration not stated) | -2% | 13% | 9% | >57
CN(C)CC(C(=O)c1ccccc1)c1ccccc1 (configuration not stated) | -3% | -19% | 10µM* | >57
C[C@@H]1O[C@@H](OC[C@@H]2O[C@@H](Oc3c(-c4ccc(O)c(O)c4)oc4cc(O)cc(O)c4c3=O)[C@H](O)[C@H](O)[C@@H]2O)[C@H](O)[C@H](O)[C@@H]1O | 0% | 1% | -19% | >57
CCN1CCC[C@@H]1CNC(=O)c1c(OC)ccc(I)c1O | -2% | 7% | -13% | >57
Cc1ccc(C(=O)Cn2c3c(sc2=N)CCCC3)cc1 | -3% | 47% | 16µM* | >57
O=C(Cn1c(NCCCO)nc2ccccc21)c1cccs1 | 8% | 3.2µM*[single pt active] | 7% | >57
Nc1ncnc2c1ncn2C[C@@H](O)C(=O)O | -4%[5.75 µM] | 0%[5.75 µM] | 0%[8 µM] | >57
CC1(C)S[C@@H]2[C@H](NC(=O)[C@H](C(=O)O)c3ccsc3)C(=O)N2[C@H]1C(=O)O | 5µM* | 4µM* | 0%[3.58 µM] | >57
C=CCN1CCc2cccc3c2[C@@H]1Cc1ccc(O)c(O)c1-3 | 0% | -13% | ? | >57
Cc1nn(-c2ccccc2)c(Cl)c1C(=O)N1CCN(c2ncnc3c2cnn3-c2ccccc2)CC1 | -3% | 134% | 6.3µM* | >57
Cc1ccc(/C(C#N)=C/c2cccc([N+](=O)[O-])c2)cc1 | -4%[5.75 µM] | -4%[5.75 µM] | ? | >57
CN(C)Cc1c[nH]c2ccccc12 | 0% | 85% | ? | >57
CC(C)(C)c1cc(C(=O)/C=C/c2ccc(C(=O)O)cc2)cc(C(C)(C)C)c1 | . | . | 13µM* | .
COc1ccc2[nH]cc(CCNc3ncncc3-c3cccc(NS(C)(=O)=O)c3)c2c1 | 12% | -14% | 5% | >57
N#Cc1nc(-c2cccc3ccccc23)oc1NCCN1CCOCC1 | -3% | 143% | ? | >57
N#Cc1c(N)nc2c(c1-c1ccc3c(c1)OCO3)CCCCCC2 | 0% | 8% | -25% | >57
CC(C)Cc1nnc(NS(=O)(=O)c2ccc(Cl)cc2)s1 | 25% | 4µM*[single pt active] | -14% | >57
CN1C(=O)CC(N2CCC(c3nc4ccccc4[nH]3)CC2)C1=O (configuration not stated) | 13% | 4µM*[single pt active] | -3% | >57
COc1cc2c(C)nc3onc(-c4ccccc4)c3c2cc1OC | -4% | 104% | 1µM* | >57
c1ccc(C2=Nn3c(nnc3-c3cc(-c4ccccc4)n[nH]3)SC2)cc1 | 3% | 38% | 13µM* | >57
Cc1cc(Cc2c(C)c(C)c(Cc3cc(C)cc(C(C)(C)C)c3O)c(C)c2C)c(O)c(C(C)(C)C)c1 | -1%[5.75 µM] | -7%[5.75 µM] | -6%[8 µM] | >57
CCOC(=O)N1CCN(c2c(NCC3CCCO3)c(=O)c2=O)CC1 (configuration not stated) | 5% | 4µM*[single pt active] | -6% | >57
CCn1cnc2c(Nc3cccc(Cl)c3)nc(N[C@@H]3CCCC[C@H]3N)nc21 | 1% | 30% | -10% | >57
CN1CCN(S(=O)(=O)c2ccc(NC(=O)Nc3cccc(Cl)c3)cc2)CC1 | -3% | 13% | 13µM* | >57
COc1ccc(NC(=O)NCCN2C(=O)C3C4C=CC(C4)C3C2=O)cc1 (configuration not stated) | 12% | 2.5µM*[single pt active] | 9% | >57
CCCCNc1nc(C)nc2c1nc(-c1ccccc1)n2CCN1CCCC1 | 18% | 62% | 2% | .

Compound activity as filed in PubChem BioAssay.
